Reference: PubChem BioAssay (NCATS)
Inconclusive results are not listed. Where a call stands in place of a potency, no number is given. Calls of active or inactive are those of the source. Calls come from the whole dose curve; as a rule, active = well fitted curve in the direction sought with a large enough effect; inconclusive = small, poorly fitted or top-dose-only effect, or another doubt; inactive = no such curve, though single readings can be large; an effect the other way counts as inactive or inconclusive.

Assay: S16 Schwann cell viability assay (CellTiter-Glo assay) (AID 624031);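 note: native untransfected S16 rat Schwann cells; cellular ATP luminescence as a viability measure; nearly all actives have a fitted effect of over 70% in size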
Conditions: S16 rat Schwann cells viability, 24 h; series mostly up to 57.5 µM
Text: Charcot-Marie-Tooth-Association [CMTA]
National Center for Advancing Translational Sciences [NCATS]
Charcot-Marie-Tooth (CMT) disease was first characterized by Jean-Martin Charcot and Pierre Marie in France and, independently, by Howard Henry Tooth in England in 1886. CMT is one of the most common inherited neurological diseases, affecting approximately 1 in 2,500 Americans. […] The most prevalent type of CMT is known as CMT1A and caused by a duplication of the PMP22 gene which leads to over-expression of this protein. PMP22 is a glycosylated intrinsic membrane protein accounting for 2-5% of the myelin protein content, and its over-expression results in demyelination and subsequently axonal loss.
A pair of cellular transcription-based assays was developed in the S16 rat Schwann cell lines (Hai, M., et al., 2002) stably transfected with orthogonal reporters - firefly luciferase (Fluc) and beta-lactamase (beta-Lac) - whose expression is driven by an intronic regulatory element of the PMP22 gene (Jones, E.A., et al., 2011) to recapitulate endogenous expression of PMP22. A comprehensive library of approved drugs, the NCGC Pharmaceutical Collection (Huang, R., et al., 2011), was screened in the cross-validating platform of the orthogonal reporter assays to identify drug modulators inhibitory towards PMP22 expression.
A set of counter-screens was devised to address non-specific activity of the library. An ATP-dependent CellTiter-Glo assay (developed by Promega Corp) was utilized to control cell viability. In addition, biochemical Fluc enzyme assay was performed to assess direct inhibition of the Fluc enzymatic activity.
Hai, M., Muja, N., DeVries, G.H., Quarles, R.H. and Patel, P.I. Comparative analysis of Schwann cell lines as model systems for myelin gene transcription studies. J Neurosci Res, 2002. 69(4): pp 497-508
Huang, R., Southall, N., Wang, Y., Yasgar A., Shinn P., Jadhav, A. , Nguyen, D.-T. and Austin, C.P., The NCGC pharmaceutical collection: a comprehensive resource of clinically approved drugs enabling repurposing and chemical genomics. Sci Transl Med, 2011. 3(80): p. 80ps16.
Native S16 cells were seeded in white solid-bottom 1536 well plates at between 500-750 cells/6uL in DMEM medium containing 10% FBS, w/o phenol red. After overnight incubation at 37 degree Celsius/5% C02, 23 nL of compounds or DMSO were delivered to each well using a pin tool, followed by 24h-incubation at 37 degree Celsius/5% C02. Then one volume of CellTiter-Glo assay reagent (Promega) was added to each well for cell viability measured by a ViewLux plate reader (PerkinElmer). The % activity was determined by normalizing to the average readings from wells containing no cells relative to DMSO-treated cells (0% Activity). The concentration-effect curves were then classified based on curve quality (r2), response magnitude and degree of measured activity.

Row | SMILES | outcome
1 | Nc1nc2c(c(=O)[nH]1)N(C=O)[C@H](CNc1ccc(C(=O)N[C@@H](CCC(=O)O)C(=O)O)cc1)CN2 | inactive
2 | OCC(O)C(O)C(O)CO (stereo not given) | inactive
3 | COc1cccc2c1C(=O)c1c(O)c3c(c(O)c1C2=O)C[C@@](O)(C(=O)CO)C[C@@H]3O[C@H]1C[C@H](N)[C@H](OC2CCCCO2)[C@H](C)O1 (stereo not given in full) | inactive
4 | COc1ccc2c(c1OC)C(=O)OC2[C@H]1c2c(cc3c(c2OC)OCO3)CCN1C (stereo not given in full) | inactive
5 | COc1ccc([C@@H]2CNC(=O)C2)cc1OC1CCCC1 | inactive

Assay: S16 Schwann cell PMP22 intronic element firefly luciferase assay (AID 624032); note: nearly all actives have a fitted effect of over 30% in size; note: potency is the fitted concentration of half-maximal effect
Conditions: S16 rat Schwann cells, PMP22 element FLuc, 24 h; series mostly up to 57.5 µM
Summary of the method: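 Rat S16 Schwann cells stably carrying firefly luciferase driven by a PMP22 intronic element, in 10% FBS, treated 24 h at 37 C. ONE-Glo luminescence normalized to PTC124 control and DMSO (0%); curves classed by r2, magnitude and activity.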

Row | SMILES | Potency
6 | Nc1nc2c(c(=O)[nH]1)N(C=O)[C@H](CNc1ccc(C(=O)N[C@@H](CCC(=O)O)C(=O)O)cc1)CN2 | inactive
7 | OCC(O)C(O)C(O)CO (stereo not given) | inactive
8 | COc1cccc2c1C(=O)c1c(O)c3c(c(O)c1C2=O)C[C@@](O)(C(=O)CO)C[C@@H]3O[C@H]1C[C@H](N)[C@H](OC2CCCCO2)[C@H](C)O1 (stereo not given in full) | inactive
9 | COc1ccc2c(c1OC)C(=O)OC2[C@H]1c2c(cc3c(c2OC)OCO3)CCN1C (stereo not given in full) | inactive
10 | CCCCCCCCCCCC(CC1OC(=O)C1CCCCCC)OC(=O)C(CC(C)C)NC=O (stereo not given) | 7.21 µM (active)
